Results filed as inconclusive are left out. Where a call stands in place of a potency, no number is given. A number with no mark means an inactive call. Calls of active or inactive are those of the source. Calls come from the whole dose curve; as a rule, active = well fitted cell-killing curve with a large enough effect; inconclusive = small, poorly fitted or top-dose-only effect, or effect the other way; inactive = no such curve, though single readings can be large or run the other way.
Key:
[1] = Quantitative High-Throughput drug screen in 47 multiple myeloma cell lines against the NCATS MIPE library collection: MM1R_ATCC cell viability assay (AID 1918981); note: nearly all actives have a fitted effect of over 35% in size; note: potency is the fitted concentration of half-maximal effect
In short: (§1)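 Cells were exposed to library compounds for 48 hours, after which ATP was measured by CellTiter-Glo. Signal was taken as median relative luminescence units.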

[2] = Quantitative High-Throughput drug screen in 47 multiple myeloma cell lines against the NCATS MIPE library collection: LP1_DSMZ cell viability assay (AID 1918982); note: nearly all actives have a fitted effect of over 35% in size
In short: as §1

[3] = Quantitative High-Throughput drug screen in 47 multiple myeloma cell lines against the NCATS MIPE library collection: KMS28PE_JCRB cell viability assay (AID 1918983); note: nearly all actives have a fitted effect of over 35% in size; note: potency is the fitted concentration of half-maximal effect
In short: as §1

[4] = Quantitative High-Throughput drug screen in 47 multiple myeloma cell lines against the NCATS MIPE library collection: OCIMY7_PLB cell viability assay (AID 1918987); conditions: OCI-MY7 myeloma viability, CellTiter-Glo ATP, 48 h; viability (% of DMSO): at 45.8 µM (top of the series); note: nearly all actives have a fitted effect of over 65% in size; note: potency is the fitted concentration of half-maximal effect
In short: as §1

[5] = Quantitative High-Throughput drug screen in 47 multiple myeloma cell lines against the NCATS MIPE library collection: OCIMY5_PLB cell viability assay (AID 1918988); note: nearly all actives have a fitted effect of over 65% in size; note: potency is the fitted concentration of half-maximal effect
In short: as §1

[6] = Quantitative High-Throughput drug screen in 47 multiple myeloma cell lines against the NCATS MIPE library collection: OPM1_PLB cell viability assay (AID 1918989); note: nearly all actives have a fitted effect of over 40% in size; note: potency is the fitted concentration of half-maximal effect
In short: as §1

[7] = Quantitative High-Throughput drug screen in 47 multiple myeloma cell lines against the NCATS MIPE library collection: SKMM1_PLB cell viability assay (AID 1919863); conditions: SKMM1 myeloma viability, CellTiter-Glo ATP, 48 h; viability: stronger effect = lower value; note: nearly all actives have a fitted effect of over 35% in size; note: potency is the fitted concentration of half-maximal effect
In short: as §1

[8] = Quantitative High-Throughput drug screen in 47 multiple myeloma cell lines against the NCATS MIPE library collection: XG6_PLB cell viability assay (AID 1919865); note: nearly all actives have a fitted effect of over 40% in size; note: potency is the fitted concentration of half-maximal effect
In short: as §1

[9] = Quantitative High-Throughput drug screen in 47 multiple myeloma cell lines against the NCATS MIPE library collection: XG1_PLB cell viability assay (AID 1919866); note: nearly all actives have a fitted effect of over 35% in size; note: potency is the fitted concentration of half-maximal effect
In short: as §1

[10] = Quantitative High-Throughput drug screen in 47 multiple myeloma cell lines against the NCATS MIPE library collection: UTMC2_PLB cell viability assay (AID 1919868); conditions: CellTiter-Glo ATP luminescence, 48 h; viability (% of DMSO control): at 45.8 µM (top of the series); note: nearly all actives have a fitted effect of over 55% in size; note: potency is the fitted concentration of half-maximal effect
In short: as §1

[11] = Quantitative High-Throughput drug screen in 47 multiple myeloma cell lines against the NCATS MIPE library collection: PE2_PLB cell viability assay (AID 1919869); note: nearly all actives have a fitted effect of over 35% in size; note: potency is the fitted concentration of half-maximal effect
In short: as §1

[12] = Quantitative High-Throughput drug screen in 47 multiple myeloma cell lines against the NCATS MIPE library collection: PCM6_Riken cell viability assay (AID 1919870); note: nearly all actives have a fitted effect of over 30% in size; note: potency is the fitted concentration of half-maximal effect
In short: as §1

[13] = Quantitative High-Throughput drug screen in 47 multiple myeloma cell lines against the NCATS MIPE library collection: RPMI8226_ATCC cell viability assay (AID 1919871); note: nearly all actives have a fitted effect of over 30% in size; note: potency is the fitted concentration of half-maximal effect
In short: as §1

[14] = Quantitative High-Throughput drug screen in 47 multiple myeloma cell lines against the NCATS MIPE library collection: OPM2_DSMZ cell viability assay (AID 1919872); note: nearly all actives have a fitted effect of over 30% in size; note: potency is the fitted concentration of half-maximal effect
In short: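 Primary qHTS used for cherry-picking: cells at 500/well, library compounds for 48 h (37C, 5% CO2), luminescent ATP assay.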

[15] = Quantitative High-Throughput drug screen in 47 multiple myeloma cell lines against the NCATS MIPE library collection: KMS34_JCRB cell viability assay (AID 1918985); note: nearly all actives have a fitted effect of over 40% in size; note: potency is the fitted concentration of half-maximal effect
In short: as §1

[16] = Quantitative High-Throughput drug screen in 47 multiple myeloma cell lines against the NCATS MIPE library collection: L363_DSMZ cell viability assay (AID 1918984); note: nearly all actives have a fitted effect of over 40% in size; note: potency is the fitted concentration of half-maximal effect
In short: as §1

[17] = Quantitative High-Throughput drug screen in 47 multiple myeloma cell lines against the NCATS MIPE library collection: U266_ATCC cell viability assay (AID 1919864); note: nearly all actives have a fitted effect of over 35% in size; note: potency is the fitted concentration of half-maximal effect
In short: as §1

[18] = Quantitative High-Throughput drug screen in 47 multiple myeloma cell lines against the NCATS MIPE library collection: VP6_DJ cell viability assay (AID 1919867); note: nearly all actives have a fitted effect of over 40% in size; note: potency is the fitted concentration of half-maximal effect
In short: as §1

Row | Structure (SMILES) | Potency [1] | Potency [2] | Potency [3] | Potency [4] | Potency [5] | Potency [6] | viability [7] | Potency [8] | Potency [9] | Potency [10] | Potency [11] | Potency [12] | Potency [13] | Potency [14] | Potency [15] | Potency [16] | Potency [17] | Potency [18] | Potency [7]
1 | COC(=O)C=CC(=O)OC | 23.5 µM (active) | inactive | inactive | 1.32 µM (active) | 11.8 µM (active) | 20.9 µM (active) | 144% | 1.32 µM (active) | 1.32 µM (active) | 2.35 µM (active) | 5.26 µM (active) | 3.32 µM (active) | inactive | inactive | – | – | – | – | –
2 | COC1=C(OC)C(=O)C(CC=C(C)CCC=C(C)CCC=C(C)CCC=C(C)CCC=C(C)CCC=C(C)CCC=C(C)CCC=C(C)CCC=C(C)CCC=C(C)C)=C(C)C1=O | – | inactive | – | inactive | – | inactive | 99.4% | inactive | inactive | inactive | inactive | inactive | – | – | inactive | – | – | – | –
3 | CCCCCCCCCCCCCCCC(=O)OC[C@@H](NC(=O)C(Cl)Cl)[C@H](O)c1ccc([N+](=O)[O-])cc1 | – | inactive | – | – | inactive | inactive | – | inactive | – | – | inactive | inactive | – | inactive | inactive | inactive | inactive | – | –
4 | CCC[C@H]1C[C@H](C(=O)N[C@@H]([C@@H]2O[C@@H](SC)[C@@H](O)[C@@H](O)[C@@H]2O)[C@H](C)Cl)N(C)C1 | – | inactive | inactive | inactive | inactive | inactive | – | inactive | inactive | – | – | inactive | inactive | inactive | inactive | inactive | – | inactive | –
5 | Cc1onc(-c2ccccc2)c1C(=O)N[C@@H]1C(=O)N2[C@@H](C(=O)O)C(C)(C)S[C@@H]12 | inactive | – | – | inactive | inactive | inactive | 123% | inactive | inactive | – | – | inactive | – | inactive | – | – | inactive | – | –
6 | C[C@@H](NCc1cc2ccccc2[nH]1)c1cccc2ccccc12 | inactive | inactive | inactive | – | inactive | inactive | 132% | inactive | – | – | – | inactive | inactive | inactive | – | – | – | – | –
7 | CC(Cc1ccc(O)c(O)c1)(NN)C(=O)O (stereo not drawn) | – | – | – | – | – | – | – | inactive | inactive | inactive | inactive | – | – | – | – | inactive | – | – | 16.6 µM (active)
8 | O=C(CCCCCCC(=O)Nc1cccnc1)NO | 2.64 µM (active) | – | 4.18 µM (active) | – | 3.32 µM (active) | 4.18 µM (active) | – | 11.8 µM (active) | 3.72 µM (active) | 0.935 µM (active) | 7.43 µM (active) | 7.43 µM (active) | 16.6 µM (active) | 8.33 µM (active) | 3.72 µM (active) | 5.9 µM (active) | – | 1.48 µM (active) | 5.9 µM (active)
9 | O=C(NC1CC1)c1cccc(-c2ccc3c(NC(=O)C4CC4)n[nH]c3c2)c1 | 1.48 µM (active) | – | 10.5 µM (active) | 7.43 µM (active) | 0.332 µM (active) | 14.8 µM (active) | – | 1.48 µM (active) | 1.05 µM (active) | – | – | – | – | 14.8 µM (active) | 20.9 µM (active) | inactive | – | – | –
10 | CN(N=O)C(=O)N[C@H]1C(O)OC(CO)[C@@H](O)[C@H]1O (stereo partly drawn) | – | inactive | – | inactive | – | inactive | – | inactive | inactive | – | inactive | inactive | inactive | – | – | inactive | – | – | –
11 | c1cc(CN2CCCNCCNCCCNCC2)ccc1CN1CCCNCCNCCCNCC1 | – | – | inactive | – | – | inactive | 136% | – | inactive | – | inactive | – | inactive | inactive | inactive | inactive | – | inactive | –
12 | C[C@@H](Cc1cc2c(c(C(N)=O)c1)N(CCCO)CC2)NCCOc1ccccc1OCC(F)(F)F | inactive | – | – | – | – | inactive | – | inactive | – | – | inactive | inactive | inactive | inactive | inactive | – | – | – | –
13 | Cc1cc(-c2nnc3n2CCCCC3)c(C)n1-c1ccccc1 | – | inactive | – | – | 23.5 µM (active) | – | – | – | inactive | inactive | inactive | – | – | inactive | – | – | – | inactive | –
14 | C[C@@]12C[C@@]3(O)O[C@@H](O1)[C@]1(COC(=O)c4ccccc4)[C@@H]3C[C@@]12O[C@@H]1O[C@H](CO)[C@@H](O)[C@H](O)[C@@H]1O | – | inactive | inactive | inactive | inactive | inactive | – | inactive | inactive | – | inactive | inactive | inactive | inactive | – | inactive | inactive | 2.64 µM (active) | –
15 | Cc1coc2c1C(=O)C(=O)c1c-2ccc2c(C)cccc12 | 20.9 µM (active) | – | 8.33 µM (active) | 5.9 µM (active) | 14.8 µM (active) | 2.96 µM (active) | – | – | – | – | – | 3.72 µM (active) | – | – | 0.166 µM (active) | – | 20.9 µM (active) | 11.8 µM (active) | 14.8 µM (active)
16 | O=C(O)[C@H](CC(=O)N1C[C@@H]2CCCC[C@H]2C1)Cc1ccccc1 | – | inactive | – | – | – | inactive | – | – | – | inactive | inactive | inactive | – | – | – | – | inactive | – | –
17 | Nc1nc2c(c(=O)[nH]1)N(C=O)[C@H](CNc1ccc(C(=O)N[C@@H](CCC(=O)O)C(=O)O)cc1)CN2 | – | – | – | – | inactive | inactive | – | inactive | inactive | – | inactive | inactive | inactive | inactive | inactive | – | – | inactive | –
18 | CC(Oc1ccc(O)cc1)(P(=O)(O)O)P(=O)(O)O | – | inactive | inactive | – | – | – | 108% | inactive | inactive | – | – | inactive | inactive | inactive | inactive | inactive | – | inactive | –
19 | C[C@@H]1C(=O)O[C@H]2CC34[C@H]5C[C@@H](C(C)(C)C)C36[C@H](OC(=O)[C@@H]6O)O[C@@]4(C(=O)O5)[C@]21O (stereo partly drawn) | inactive | – | – | – | – | – | – | inactive | inactive | inactive | inactive | – | inactive | inactive | inactive | – | inactive | inactive | –

Reference: PubChem BioAssay (NCATS)
